This is a sample that favours compounds with a hit; in the whole collection about 3.1% have one here.
p53null 39C kill: selectivity test: cytotoxicity in p53 null cells, nonpermissive temperature | Potency, µM (series often up to 46.1 µM), for inactives: top-dose activity, negative = cell killing, usual class: cytotoxic | H1299 p53-null (neo) cells, 39C, ATPlite viability, 24 h | 0.97% of 55,000 active;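 note: 0% = DMSO only and -100% = full killing by 100 µM tamoxifen; nearly all actives have a fitted effect of over 50% in size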
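Temperature-shift cytotoxicity format: compound titrations on p53-null or A138V-expressing H1299 cells held 24 hr at 39C, cell ATP then measured, AC50 from Hill model.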
S16 viability: cytotoxicity in S16 Pmp22-F2sN Schwann cells. S16 Pmp22-F2sN Schwann cells viability, CellTiter-Glo, 24 h. Potency, µM (highest dose often 57.5 µM), for the others: top-dose activity change, negative = cytotoxicity, most hits filed as cytotoxic. 0.48% of 43,000 active. AID 1508642; note: nearly all actives have a fitted effect of over 65% in size
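Viability was measured by CellTiter-Glo luminescence (15 min, room temperature). This followed 24 h at 37 °C of compound exposure (23 nL pin transfer) in S16 Pmp22-F2sN Schwann cells, 500-1,000 per well.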
p53null 32C kill: kills p53 null cells at the permissive temperature; 0.62% of 55,000 active; H1299-neo p53 null cells, ATP luminescence, 24 h, 32C; Potency, µM (series often up to 46.1 µM), for the others: at the highest dose activity change, negative = cytotoxicity, usual class: cytotoxic;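 note: 0% = DMSO only and -100% = full killing by 100 µM tamoxifen; nearly all actives have a fitted effect of over 55% in size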
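Cytotoxicity: H1299-neo (no p53), 32C, 24 h treatment. Concentrations up to 46 uM. Readout cellular ATP, luminescence. Normalization to DMSO basal and tamoxifen 100 uM maximal kill.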
OvCa metastasis: ovarian cancer metastasis inhibition, 3D TME model | SKOV3ip1-GFP adhesion/invasion on 3D omental model, fluorescence | Potency, µM (series often up to 45.8 µM), for inactives: at the highest dose activity change, negative = inhibition, usual class: inhibitors | 0.1% of 46,000 active | AID 1963576;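 note: plate controls were DMSO wells for no effect and tomatine positive control wells for full effect; nearly all actives have a fitted effect of over 65% in size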
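A 3D layer of primary human omental fibroblasts, mesothelial cells, fibronectin and collagen I, grown 48 hr, received SKOV3ip1-GFP cells in serum-free medium plus compounds at 0.36-46 umol/L. After 2 hr RT and 16 hr 37 C, fixed adherent GFP cells were counted; normalized to DMSO and tomatine.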
PMP22 txn prim: PMP22 gene transcription modulation; S16 Pmp22-F2sN Schwann cells (luciferase reporters placed in the Pmp22 gene), FLuc/NLuc coincidence luminescence, 24 h; Potency, µM (series often up to 57.5 µM), without a hit: at the highest dose activity change, negative = inhibition, usual class: inhibitors; 2% of 43,000 active; AID 1508649; active = clear falling dose curves in both reporters; inconclusive = both reporters move, but less clearly or upward; inactive = either reporter flat; the % is the NLuc reporter signal
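Transcriptional readout in edited S16(c9) cells: two luciferases reported from the Pmp22 locus, measured in turn after 24 h compound incubation.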
mTORC1 inh: reduces mTORC1 signaling in Tsc2 and p53 null MEF cells; AID 493208; 0.78% of 44,000 active; Tsc2-/- p53-/- MEF, phospho-rpS6 immunofluorescence/PI, 24 h; Potency, µM (highest dose often 38.3 µM), for inactives: at the highest dose activity change, negative = inhibition, most hits filed as inhibitors;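 note: plate controls were DMSO for no effect and rapamycin for full effect; nearly all actives have a fitted effect of over 50% in size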
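Readout is phospho-S6 Alexa 488 signal normalized to PI per well, reported as % active cells with thresholds set from rapamycin (7.5 nM) and DMSO controls. Cells: Tsc2-/-, p53-/- MEFs, 24 hrs compound at 37 C; PI cell number serves as viability.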
* marks the source's active call; other numbers are inactive results; i = inactive; ? = inconclusive; nt = not tested or not shown. Unless noted, calls come from the whole dose curve; as a rule, active = well fitted curve in the direction sought with a large enough effect; inconclusive = small, poorly fitted or top-dose-only effect, or another doubt; inactive = no such curve, though single readings can be large; an effect the other way counts as inactive or inconclusive. Unless noted, % is set by controls: 0 for no effect and ±100 for the full control effect; potency is the fitted concentration of half-maximal effect.

SMILES | p53null 39C kill | S16 viability | p53null 32C kill | OvCa metastasis | PMP22 txn prim | mTORC1 inh
CCN(CC)c1ccc(C(=O)NCc2ccc3c(c2)CCN3C(=O)c2ccc(F)cc2)cc1 | 17.4% | ? | 7.1% | 0.3% | 7.27µM* | -7.0%
CC(=O)NC(CS)C(=O)O (stereo unspecified) | nt | nt | nt | -22.9% | nt | nt
COc1cccc(C(=O)Nc2cccc(-c3cn4ccsc4n3)c2)c1OC | 12.6µM* | -8.2% | -28.8% | -15.9% | 5.2% | 0.4%
CCS(=O)(=O)c1oc(-c2ccc(F)cc2)nc1S(=O)(=O)c1ccccc1 | 27.8% | 3.16µM* | ? | -7.7% | 2.51µM* | 0.131µM*
COc1ccccc1CCNC(=O)C1CCN(c2nnc(C)c3c(C)n(-c4ccc(C)cc4)nc23)CC1 | 10µM* | ? | -13.2% | ? | ? | -9.2%
Cc1nnc(N2CCCC(C(=O)NCc3ccccc3)C2)c2nn(-c3ccccc3)c(C)c12 (stereo unspecified) | 1.6% | -4.5% | 0.0% | i | -4.6% | -2.4%
CCN(CC)CCn1c(=N)n(CC(O)COc2ccccc2C)c2ccccc21 (stereo unspecified) | 17.8µM* | 28.2µM* | -2.0% | ? | ? | 11.7µM*
COc1ccc2oc(=O)c(C(=O)Nc3cccc(C(=O)O)c3)cc2c1 | 7.94µM* | 4.6% | 10µM* | 6.0% | 8.7% | 0.7%
N#CC(=C(N)Sc1ccccc1N)C(C#N)=C(N)Sc1ccccc1N | nt | nt | nt | 1.0% | nt | nt
C[C@]12CC[C@@H]3c4ccc(O)cc4CC[C@H]3[C@H]1C[C@@H](O)[C@H]2O | nt | nt | nt | 4.4% | nt | nt
CCOc1ccc(NC(=O)c2nc(S(=O)(=O)Cc3ccccc3F)ncc2Cl)cc1 | ? | 5.01µM* | -19.4% | ? | 1.34µM* | 3.69µM*
N#C/C(=C\c1ccc(-c2ccc(F)cc2F)o1)c1nc2ccccc2[nH]1 | ? | 1.8% | ? | -3.5% | ? | 13.1µM*
COC(=O)c1c(SCC(=O)Nc2ccccc2C(F)(F)F)[nH]c2ccc(Cl)cc2c1=O | 6.31µM* | 14.1% | -25.2% | 4.9% | -9.9% | -3.4%
O=C(Nc1cccc(C(=O)N2CCCCC2)c1)c1nsc2ccccc12 | 10µM* | -2.5% | ? | 1.1% | -28.4% | 1.3%
Cc1cccc(C=NNc2cc(N3CCOCC3)nc(OCCc3ccccn3)n2)c1 | nt | nt | nt | -31.0% | nt | nt
CCN(C(=O)c1ccco1)c1nnc(-c2ccc(OC)cc2)s1 | 12.6µM* | nt | ? | nt | nt | nt
CCOc1ccc(Nc2nc(-c3cccc(Cl)c3)c3c(n2)-c2ccccc2OC3)cc1 | ? | 1.0% | ? | -10.1% | -3.6% | 2.33µM*
O=C(c1ccc(F)c(F)c1Nc1ccc(I)cc1F)N1CC(O)([C@H]2CCCCN2)C1 | nt | nt | nt | -15.1% | nt | nt
O=C(NOCC(O)CO)c1cc(Br)c(F)c(F)c1Nc1ccc(I)cc1F (stereo unspecified) | nt | nt | nt | 6.4% | nt | nt
CC(C)CCNC(=O)c1cccc(Nc2nc3ccccc3n3nnnc23)c1 | ? | 20µM* | -22.6% | ? | 9.46µM* | ?
COc1ccc(/C=C/C(=O)Nc2ccc3nc4c(c(Nc5ccc(OC)c(OC)c5)c3c2)CCCC4)cc1 | 6.31µM* | ? | 12.6µM* | 5.01µM* | ? | 3.69µM*
CC1=Nc2cc(C(=O)N3CCCCC3)ccc2Sc2ccc(C)cc21 | -3.9% | 12.9% | 11.3% | i | -25.8% | -4.0%
CCCN1CCN(c2ncnc3sc(C(=O)Nc4ccc(C(C)C)cc4)c(C)c23)CC1 | 5.9% | ? | 2.2% | i | ? | ?
CC1Cc2cc(S(=O)(=O)NCCc3ccc(Cl)cc3)ccc2N1C(=O)C1CCC1 (stereo unspecified) | -28.3% | nt | 11.2% | 0.9% | nt | -6.7%
O=C(C1CCN(c2ncnc3c2nc2n3CCCCC2)CC1)N1CCN(c2ccc(F)cc2)CC1 | -22.7% | ? | 4.6% | 7.2% | ? | -0.4%
SMILES | p53null 39C kill | S16 viability | p53null 32C kill | OvCa metastasis | PMP22 txn prim | mTORC1 inh
CCOC(=O)c1ccc(NC(=O)c2nc(SCc3ccccc3F)ncc2Cl)cc1 | -7.3% | 9.3% | -7.0% | -2.9% | -5.3% | -3.8%
Cc1ccsc1CCN1C(=O)N(c2ccccc2)C(=O)C1CC(=O)Nc1ccc(Cl)cc1 (stereo unspecified) | 16.2% | 31.6µM* | -0.3% | 3.4% | ? | -5.3%
CCOc1cc(CNCCSc2nnnn2C)cc(Cl)c1OCc1ccc(Cl)cc1 | 11.2µM* | -12.5% | ? | ? | ? | 16.5µM*
CCOc1ccc(/C=C/C(=O)Nc2ccc3nc(N(CC)CC)cc(C)c3c2)cc1OC | 2.5% | ? | 5.6% | ? | ? | 13.1µM*
O=S(=O)(Nc1cccc(-c2ccc(N3CCCCC3)nn2)c1)c1ccc(F)cc1F | ? | 7.2% | ? | -6.7% | -2.4% | 0.3%
Cc1nn(-c2ccccc2Cl)c(Cl)c1/C=N/Nc1cccc(C(=O)O)c1 | 14.1µM* | nt | 10µM* | nt | nt | nt
CN(C)c1ccc(CNC(=O)CCCn2ccc3cc(S(=O)(=O)N4CCCC4)ccc32)cc1 | 2.6% | ? | -2.6% | -6.1% | ? | -9.3%
CCOc1ccccc1CNC(=O)CSc1nnc(C)c2c(C)n(-c3ccccc3)nc12 | 10.2% | 0.5% | 6.1% | -3.2% | -27.0% | -12.1%
O=C(NCc1ccncc1)C12C[C@H]3C[C@@H](C1)CC(c1ccc(Cl)cc1)(C3)C2 | nt | nt | nt | 22.1% | nt | nt
COc1cc2c(cc1OC)CN(CCc1ccc(NC(=O)c3cccc4c(=O)c5cccc(OC)c5[nH]c34)cc1)CC2 | nt | nt | nt | 0.4% | nt | nt
Cc1cc(-c2ccc(C)c(S(=O)(=O)Nc3ccccc3C(F)(F)F)c2)on1 | 11.2µM* | -2.9% | ? | i | -85.4% | -7.7%
CN(C)CC(=O)N1CCC(c2ccc(NC(=O)c3ncc(C#N)[nH]3)c(C3=CCCCC3)c2)CC1 | nt | nt | nt | 7.5% | nt | nt
COc1cc2c(cc1-c1c(C)noc1C)ncc1[nH]c(=O)n([C@H](C)c3ccccn3)c12 | nt | nt | nt | 54.2% | nt | nt
O=C(c1ccc(Nc2nc3ccccc3n3nnnc23)cc1)N1CCN(c2cccc(C(F)(F)F)c2)CC1 | -15.7% | ? | -3.8% | -0.6% | ? | 7.1%
Cc1cccc2sc(N(Cc3cccnc3)C(=O)CCS(=O)(=O)c3ccccc3)nc12 | 12.6µM* | ? | ? | -19.8% | ? | ?
COc1cc(CNc2ccc3[nH]c(=O)[nH]c3c2)cc(Br)c1OCc1ccc(F)cc1 | -15.1% | ? | -29.2% | -7.3% | 1.89µM* | -20.5%
O=C(C=Cc1cccnc1)NCCCCC1CCN(C(=O)c2ccccc2)CC1 | nt | nt | nt | 3.8% | nt | nt

Assay outcomes (PubChem)
